# Reference: PubChem BioAssay
# “And” between values parts separate entries of the source, which are not always exact repeats. Identical values can stand only once. The source made the active and inactive calls.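 How the source made its calls, unless noted: active means viability loss from added drug above about 55%, and viability with drug at most 40%, in both replicates (limit read from the data, passing the limit was not always enough); inconclusive means both conditions met in only one replicate; inactive means neither replicate meets both conditions.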
# Legend:
# [1] = Her2 expression decrease, cell viability multiplex – SKBR3 breast tumor cells, AlphaScreen, ATP viability, primary screen (AID 461;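 active means Her2 level under about 52% in both replicate screens, with viability over 70% of control, limit read from the data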;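 on Her2 level: lower value means less Her2 protein in the cells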;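 on viability: percent of carrier control wells set as 100% viability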); settings: SKBR3 Her2 protein level, 18-24 h, measured here: SKBR3 viability, ATP luminescence, at 10 µM
# [2] = target: Receptor tyrosine-protein kinase erbB-2 (Homo sapiens) (UniProt P04626); assay: as above; settings: 18-24 h, at 10 µM, stronger effect = lower value
# [3] = reduced viability of SK-BR-3 breast cancer cells – cell-based, 24 h, human, pilot screen (AID 572;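 active means viability at or below 10% of carrier control in both of two separate runs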;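 further: compound exposure lasted between 18 and 24 h rather than exactly 24 h; 100% = carrier-treated control wells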); settings: SK-BR-3 viability, CellTiter-Glo luminescence, at 10 µM, stronger effect = lower value
# [4] = HUVEC growth inhibition – cell-based, human, primary screen (AID 575;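 active means viability at or below 30% in both replicate assays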;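 further: 100% = median of untreated cell wells with 0.1% DMSO on each plate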); settings: HUVEC proliferation, CellTiter-Glo luminescence, 72 h; at 10 µM; stronger effect = lower value
# [5] = H69AR cell proliferation blockers – human, duplicate replicates, primary screen (AID 580;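 active means viability at or under a set limit in both replicates, limit being median viability minus 3 SD, cut at about 48% in these data, passing the limit was not always enough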;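 further: 100% = mean luminescence of untreated wells and 0% = no signal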); settings: H69AR lung tumor cells viability, ATP luminescence, 72 h; at 10 µM; stronger effect = lower value
# [6] = MRP1 drug-resistance reversers in H69AR cells – cell-based, doxorubicin co-treatment, pilot screen (AID 601); settings: CellTiter-Glo, 72 h, at 10 µM; for differential viability (reversal): stronger effect = higher value
# [7] = H69AR cells + 2 uM doxorubicin, measured here: viability with 2 uM doxorubicin, stronger effect = lower value
# [8] = H69AR cells, compound alone cytotoxicity
# Sequence of Receptor tyrosine-protein kinase erbB-2 (Homo sapiens) (P04626 whole entry, looked up): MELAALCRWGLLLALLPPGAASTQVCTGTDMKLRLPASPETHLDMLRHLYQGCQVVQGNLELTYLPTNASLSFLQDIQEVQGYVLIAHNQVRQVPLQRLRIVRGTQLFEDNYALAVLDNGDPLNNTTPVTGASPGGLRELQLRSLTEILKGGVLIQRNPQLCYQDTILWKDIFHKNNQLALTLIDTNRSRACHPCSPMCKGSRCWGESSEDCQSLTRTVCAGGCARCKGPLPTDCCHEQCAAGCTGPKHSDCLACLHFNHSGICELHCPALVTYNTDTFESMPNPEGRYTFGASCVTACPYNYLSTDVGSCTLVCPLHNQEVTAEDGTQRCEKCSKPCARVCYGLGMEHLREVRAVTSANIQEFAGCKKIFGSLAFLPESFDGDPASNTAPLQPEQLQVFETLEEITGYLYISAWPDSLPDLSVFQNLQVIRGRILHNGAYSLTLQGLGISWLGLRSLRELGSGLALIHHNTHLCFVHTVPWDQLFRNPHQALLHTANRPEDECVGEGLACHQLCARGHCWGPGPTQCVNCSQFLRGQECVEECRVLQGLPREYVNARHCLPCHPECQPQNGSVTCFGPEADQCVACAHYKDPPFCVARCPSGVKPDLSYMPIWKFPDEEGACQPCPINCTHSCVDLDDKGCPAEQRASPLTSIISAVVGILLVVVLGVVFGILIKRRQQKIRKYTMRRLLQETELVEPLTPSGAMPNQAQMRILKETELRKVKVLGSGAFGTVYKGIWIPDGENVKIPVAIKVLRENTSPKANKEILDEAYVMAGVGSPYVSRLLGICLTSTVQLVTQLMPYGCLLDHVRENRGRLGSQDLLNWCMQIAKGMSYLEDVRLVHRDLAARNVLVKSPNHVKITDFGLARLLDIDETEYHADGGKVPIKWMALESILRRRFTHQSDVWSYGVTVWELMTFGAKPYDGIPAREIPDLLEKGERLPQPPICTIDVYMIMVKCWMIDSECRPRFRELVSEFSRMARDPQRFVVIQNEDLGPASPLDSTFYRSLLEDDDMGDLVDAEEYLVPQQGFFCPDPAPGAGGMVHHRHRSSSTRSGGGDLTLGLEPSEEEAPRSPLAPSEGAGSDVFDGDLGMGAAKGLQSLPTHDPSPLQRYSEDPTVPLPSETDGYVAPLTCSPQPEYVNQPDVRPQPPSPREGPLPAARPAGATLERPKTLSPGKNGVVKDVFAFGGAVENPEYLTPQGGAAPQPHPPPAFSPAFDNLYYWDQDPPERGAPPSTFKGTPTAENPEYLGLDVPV
SMILES,viability [1],Her2 level [2],viability [3],viability [4],viability [5],differential viability (reversal) ([6]; H69AR cells + 2 uM doxorubicin),"viability [6, 7]","viability [6, 8]"
CCCNCC(O)COc1ccccc1C(=O)CCc1ccccc1 (stereo not drawn),97%,100% (inactive),97% (inactive),97.2% (inactive),87.1% (inactive),2.24% (inactive),84.8%,87.1%
COc1ccccc1OCC(O)COC(N)=O (stereo not drawn),93.5%,96% (inactive),93.5% (inactive),90.5% (inactive),99.9% (inactive),7.94% (inactive),92%,99.9%
C[C@H]1C[C@@H]2[C@H]([C@@H](O)C[C@@]3(C)[C@H]2CC[C@]3(O)C(=O)CO)[C@@]2(C)C=CC(=O)C=C12,115%,115% (inactive),115% (inactive),93.8% (inactive),88.1% (inactive),9.38% (inactive),78.7%,88.1%
CCN(CC)CC#CCOC(=O)C(O)(c1ccccc1)C1CCCCC1 (stereo not drawn),82%,99% (inactive),82% (inactive),79.6% (inactive),71.7% (inactive),-0.33% (inactive),72.1%,71.7%
c1ccc2c(CC3=NCCN3)cccc2c1,101%,99.5% (inactive),101% (inactive),91.7% (inactive),93.8% (inactive),14.9% (inactive),78.9%,93.8%
Cc1nnc(NS(=O)(=O)c2ccc(N)cc2)s1,93.5%,126% (inactive),93.5% (inactive),105% (inactive),96.2% (inactive),-10.4% (inactive),107%,96.2%
COc1ccc2cc([C@H](C)C(=O)O)ccc2c1,93.5%,107% (inactive),93.5% (inactive),111% (inactive),94.8% (inactive),11.8% (inactive),83%,94.8%
c1ccc(CN(CC2=NCCN2)c2ccccc2)cc1,91.5% and 100%,114% (inactive) and 91.5% (inactive),91.5% (inactive) and 100% (inactive),94.1% (inactive) and 87.9% (inactive),93.2% (inactive) and 96.6% (inactive),6.63% (inactive) and -1.34% (inactive),86.6% and 97.9%,93.2% and 96.6%
CCC(NC(C)C)C(O)c1ccc(O)c2[nH]c(=O)ccc12 (stereo not drawn),108%,94.5% (inactive),108% (inactive),107% (inactive),94.4% (inactive),11.7% (inactive),82.7%,94.4%
COc1ccc([C@@H]2Sc3ccccc3N(CCN(C)C)C(=O)[C@@H]2OC(C)=O)cc1,76%,106% (inactive),76% (inactive),100% (inactive),92.1% (inactive),-11.2% (inactive),103%,92.1%
C[C@@H]1C[C@H]2[C@@H]3CCC4=CC(=O)C=C[C@]4(C)[C@@]3(F)[C@@H](O)C[C@]2(C)[C@H]1C(=O)CO,84%,150% (inactive),84% (inactive),102% (inactive),91.2% (inactive),-10.7% (inactive),102%,91.2%
CCCCOc1ccc(CC(=O)NO)cc1,122%,98.5% (inactive),122% (inactive),97% (inactive),54.2% (inactive),-0.05% (inactive),54.3%,54.2%
CCCC(=O)O[C@]1(C(=O)CCl)[C@@H](C)C[C@H]2[C@@H]3CCC4=CC(=O)C=C[C@]4(C)[C@@]3(F)C(=O)C[C@@]21C,88.5%,122% (inactive),88.5% (inactive),81.2% (inactive),87.8% (inactive),6.43% (inactive),81.4%,87.8%
c1ccc2[nH]c(-c3cscn3)nc2c1,106%,104% (inactive),106% (inactive),91.1% (inactive),97.9% (inactive),-4.19% (inactive),102%,97.9%
NC(N)=NS(=O)(=O)c1ccc(N)cc1,100%,105% (inactive),100% (inactive),89.2% (inactive),98.8% (inactive),-2.93% (inactive),102%,98.8%
Cc1cn([C@H]2C=C[C@@H](CO)O2)c(=O)[nH]c1=O,94%,94.5% (inactive),94% (inactive),104% (inactive),109% (inactive),22.8% (inactive),86.2%,109%
CCCCC1C(=O)N(c2ccccc2)N(c2ccccc2)C1=O,99%,90.5% (inactive),99% (inactive),99.1% (inactive),98.5% (inactive),7.41% (inactive),91.1%,98.5%
CC[N+](C)(CC)CCOC(=O)C(O)(c1ccccc1)C1CCCCC1 (stereo not drawn),91.5%,97.5% (inactive),91.5% (inactive),98.9% (inactive),110% (inactive),12.8% (inactive),97%,110%

SMILES,viability [1],Her2 level [2],viability [3],viability [4],viability [5],differential viability (reversal) ([6]; H69AR cells + 2 uM doxorubicin),"viability [6, 7]","viability [6, 8]"
CCCC(=O)O[C@]1(C(=O)COC(C)=O)CC[C@H]2[C@@H]3C[C@H](F)C4=CC(=O)C=C[C@]4(C)[C@@]3(F)[C@@H](O)C[C@@]21C,95%,97.5% (inactive),95% (inactive),96.9% (inactive),95.6% (inactive),-8.84% (inactive),104%,95.6%
CN(C)CCOC(c1ccccc1)c1ccccc1 (tested in a mixture with another compound),93.5%,106% (inactive),93.5% (inactive),98.9% (inactive),103% (inactive),19.3% (inactive),83.7%,103%
C[C@]12CCC(=O)C=C1CC[C@@H]1[C@@H]2CC[C@@]2(C)[C@H]1CC[C@]2(O)C(=O)CO,99%,142% (inactive),99% (inactive),97.7% (inactive),92.8% (inactive),-6.52% (inactive),99.4%,92.8%
CN1CCN2c3ccccc3Cc3ccccc3C2C1 (stereo not drawn),82.5%,117% (inactive),82.5% (inactive),73.4% (inactive),90.2% (inactive),1.02% (inactive),89.1%,90.2%
CCN1CCN(c2cc3c(cc2F)c(=O)c(C(=O)O)cn3C2CC2)CC1,103%,98.5% (inactive),103% (inactive),98.3% (inactive),92% (inactive),3.18% (inactive),88.8%,92%
CCC(NC(C)C)C(O)c1ccc(O)c(O)c1 (stereo not drawn),87.5%,88% (inactive),87.5% (inactive),105% (inactive),85% (inactive),-6.46% (inactive),91.5%,85%
CN(C(=O)C(Cl)Cl)c1ccc(OC(=O)c2ccco2)cc1,130%,88% (inactive),130% (inactive),86.3% (inactive),96.6% (inactive),5.13% (inactive),91.5%,96.6%
Cc1cn([C@H]2C[C@H](N=[N+]=[N-])[C@@H](CO)O2)c(=O)[nH]c1=O,91.5%,90% (inactive),91.5% (inactive),104% (inactive),96.5% (inactive),4.1% (inactive),92.4%,96.5%
CCCn1c(=O)[nH]c(=O)c2[nH]cnc21,104%,92% (inactive),104% (inactive),98.1% (inactive),100% (inactive),3.64% (inactive),96.7%,100%
CC[N+](C)(C)c1cccc(O)c1,97.5%,94.5% (inactive),97.5% (inactive),81.1% (inactive),95% (inactive),9.69% (inactive),85.3%,95%
C[C@]12C[C@H](O)[C@H]3[C@@H](CCC4=CC(=O)CC[C@@]43C)[C@@H]1CC[C@@H]2C(=O)CO,106%,104% (inactive),106% (inactive),105% (inactive),88.3% (inactive),-5.99% (inactive),94.3%,88.3%
CN1CCCN=C1COC(=O)C(O)(c1ccccc1)C1CCCCC1 (stereo not drawn),95%,79.5% (inactive),95% (inactive),95% (inactive),91.6% (inactive),3.15% (inactive),88.4%,91.6%
CC(=O)NS(=O)(=O)c1ccc(N)cc1,118%,124% (inactive),118% (inactive),90% (inactive),102% (inactive),6.32% (inactive),95.4%,102%
CCCCCCCC(=O)OCC(=O)[C@@]1(O)CC[C@H]2[C@@H]3CCC4=CC(=O)CC[C@]4(C)[C@H]3[C@@H](O)C[C@@]21C,120%,102% (inactive),120% (inactive),97.6% (inactive),102% (inactive),-5.05% (inactive),107%,102%
CO[C@@]1(NC(=O)CSCC#N)C(=O)N2C(C(=O)O)=C(CSc3nnnn3C)CS[C@@H]21,110%,136% (inactive),110% (inactive),97% (inactive),95% (inactive),-5.77% (inactive),101%,95%
O=C(O)CCC(=O)Nc1ccc(S(=O)(=O)Nc2nccs2)cc1,122%,98.5% (inactive),122% (inactive),75.4% (inactive),94.4% (inactive),-2.46% (inactive),96.9%,94.4%
C[C@]12CCC(=O)C=C1CC[C@@H]1[C@@H]2C(=O)C[C@@]2(C)[C@H]1CC[C@]2(O)C(=O)CO,82.5%,110% (inactive),82.5% (inactive),98% (inactive),101% (inactive),12.6% (inactive),88.8%,101%
O=C(NCC1CCCCN1)c1cc(OCC(F)(F)F)ccc1OCC(F)(F)F (stereo not drawn),86%,101% (inactive),86% (inactive),91.8% (inactive),97.9% (inactive),-4.55% (inactive),102%,97.9%
